# Source: article PMC7862700, “An all-to-all approach to the identification of sequence-specific readers for epigenetic DNA modifications on cytosine”
# Columns and labels:
# Test in all cases: DAPPL (digital affinity profiling via proximity ligation, sequencing); 10 mM Tris-HCl pH 7.5, 50 mM NaCl, 1 mM DTT, 4% glycerol, room temperature, 30 min; GST-TFs on glutathione beads, 16-mer random dsDNA library, 0.1% formaldehyde crosslink after washing; high values mean tight binding
# FLI1 = target: T1, FLI1 (Homo sapiens, UniProt Q01543 1-452); details: protein: recombinant; tags: N-terminal GST; dsDNA, one strand shown
# T1 sequence: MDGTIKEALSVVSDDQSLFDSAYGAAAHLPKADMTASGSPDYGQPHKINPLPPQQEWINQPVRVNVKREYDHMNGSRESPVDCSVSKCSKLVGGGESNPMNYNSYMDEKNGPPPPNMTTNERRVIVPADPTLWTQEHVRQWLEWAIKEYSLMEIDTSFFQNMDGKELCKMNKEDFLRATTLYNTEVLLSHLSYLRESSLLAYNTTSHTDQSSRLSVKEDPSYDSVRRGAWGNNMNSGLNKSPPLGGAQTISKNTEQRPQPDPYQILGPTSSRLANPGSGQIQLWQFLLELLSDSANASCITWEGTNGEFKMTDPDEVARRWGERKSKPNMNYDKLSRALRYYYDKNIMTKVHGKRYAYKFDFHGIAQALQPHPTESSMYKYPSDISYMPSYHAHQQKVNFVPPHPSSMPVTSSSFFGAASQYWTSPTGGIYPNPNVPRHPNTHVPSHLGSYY
# Method in brief: (§1)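 After expression in yeast as GST fusions, human transcription factors were bound to glutathione beads, DNA-barcoded and mixed with a tag-only sample. The pools were incubated with 200 nmole of a 16-mer random double-stranded DNA library in Tris/NaCl/DTT/glycerol buffer (30 min, room temperature), washed and crosslinked with 0.1% formaldehyde. Proximity ligation with BsaI/T4 ligase ran for 1 h at 37 °C, before PCR amplification and sequencing on an Illumina NextSeq500. Binding signal is a hexamer's read frequency for a factor divided by its frequency for the tag-only sample.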
# ELK1 = target: T2, ELK1 (Homo sapiens, UniProt P19419 1-428); details: protein: recombinant; tags: N-terminal GST; dsDNA, one strand shown
# T2 sequence: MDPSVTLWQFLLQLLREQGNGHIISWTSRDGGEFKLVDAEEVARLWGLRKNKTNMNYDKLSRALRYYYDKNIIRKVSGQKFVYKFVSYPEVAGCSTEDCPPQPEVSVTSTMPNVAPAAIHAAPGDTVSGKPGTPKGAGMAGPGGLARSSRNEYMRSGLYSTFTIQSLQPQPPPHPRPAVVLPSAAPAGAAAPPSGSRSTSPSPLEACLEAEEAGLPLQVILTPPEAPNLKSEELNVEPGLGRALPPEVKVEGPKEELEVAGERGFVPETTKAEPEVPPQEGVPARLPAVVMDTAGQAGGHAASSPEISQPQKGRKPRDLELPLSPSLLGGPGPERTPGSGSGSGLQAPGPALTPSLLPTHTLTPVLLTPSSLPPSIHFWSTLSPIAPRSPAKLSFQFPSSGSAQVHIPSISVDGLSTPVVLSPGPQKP
# Method in brief: as §1
# GABPA = target: T3, GABPA (Homo sapiens, UniProt Q06546 1-454); details: protein: recombinant; tags: N-terminal GST; dsDNA, one strand shown
# T3 sequence: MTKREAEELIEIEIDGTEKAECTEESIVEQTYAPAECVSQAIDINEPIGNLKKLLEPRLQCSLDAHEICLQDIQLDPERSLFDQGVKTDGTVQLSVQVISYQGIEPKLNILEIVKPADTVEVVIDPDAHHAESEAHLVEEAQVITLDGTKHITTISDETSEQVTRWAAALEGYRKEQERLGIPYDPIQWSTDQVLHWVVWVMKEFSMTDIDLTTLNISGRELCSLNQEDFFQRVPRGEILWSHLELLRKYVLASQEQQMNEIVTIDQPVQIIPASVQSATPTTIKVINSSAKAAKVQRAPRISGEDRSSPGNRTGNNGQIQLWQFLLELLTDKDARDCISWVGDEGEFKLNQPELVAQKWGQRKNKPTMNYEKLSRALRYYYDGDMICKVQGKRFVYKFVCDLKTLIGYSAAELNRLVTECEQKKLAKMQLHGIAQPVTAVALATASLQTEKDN
# Method in brief: as §1
# ERG = target: T4, ERG (Homo sapiens, UniProt P11308 1-479); details: protein: recombinant; tags: N-terminal GST; dsDNA, one strand shown
# T4 sequence: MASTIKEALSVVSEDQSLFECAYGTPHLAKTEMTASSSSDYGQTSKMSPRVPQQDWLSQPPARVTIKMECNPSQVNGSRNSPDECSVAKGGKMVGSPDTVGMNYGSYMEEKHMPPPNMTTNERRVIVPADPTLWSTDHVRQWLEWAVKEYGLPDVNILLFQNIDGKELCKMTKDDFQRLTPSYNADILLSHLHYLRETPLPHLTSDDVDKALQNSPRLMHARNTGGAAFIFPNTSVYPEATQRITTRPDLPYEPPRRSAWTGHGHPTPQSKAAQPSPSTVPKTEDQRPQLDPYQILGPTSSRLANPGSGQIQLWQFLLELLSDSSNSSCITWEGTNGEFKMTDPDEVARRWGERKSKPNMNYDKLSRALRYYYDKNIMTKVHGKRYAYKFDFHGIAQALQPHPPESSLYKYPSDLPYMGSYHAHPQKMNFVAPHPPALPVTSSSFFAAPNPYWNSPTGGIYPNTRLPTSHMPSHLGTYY
# Method in brief: as §1
# ELF1 = ELF1 (Homo sapiens, UniProt P32519 1-619); details: protein: recombinant; tags: N-terminal GST; dsDNA, one strand shown
# Method in brief: as §1
# EHF = target: T5, EHF (Homo sapiens, UniProt Q9NZC4 1-300); details: protein: recombinant; tags: N-terminal GST; dsDNA, one strand shown
# T5 sequence: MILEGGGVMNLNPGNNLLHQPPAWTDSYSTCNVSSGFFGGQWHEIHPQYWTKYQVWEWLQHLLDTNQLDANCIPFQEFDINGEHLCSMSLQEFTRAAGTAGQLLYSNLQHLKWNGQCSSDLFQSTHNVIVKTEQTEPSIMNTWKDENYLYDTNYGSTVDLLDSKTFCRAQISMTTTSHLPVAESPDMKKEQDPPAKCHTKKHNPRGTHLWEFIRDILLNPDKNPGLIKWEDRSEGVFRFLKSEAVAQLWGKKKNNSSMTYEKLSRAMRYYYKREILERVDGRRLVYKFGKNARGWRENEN
# Method in brief: as §1
# SPI1 = SPI1 (Homo sapiens, UniProt P17947 1-270); details: protein: recombinant; tags: N-terminal GST; dsDNA, one strand shown
# Method in brief: as §1
# SPIB = SPIB (Homo sapiens, UniProt Q01892 1-262); details: protein: recombinant; tags: N-terminal GST; dsDNA, one strand shown
# Method in brief: as §1
# ELK3 = target: T6, ELK3 (Homo sapiens, UniProt P41970 1-407); details: protein: recombinant; tags: N-terminal GST; dsDNA, one strand shown
# T6 sequence: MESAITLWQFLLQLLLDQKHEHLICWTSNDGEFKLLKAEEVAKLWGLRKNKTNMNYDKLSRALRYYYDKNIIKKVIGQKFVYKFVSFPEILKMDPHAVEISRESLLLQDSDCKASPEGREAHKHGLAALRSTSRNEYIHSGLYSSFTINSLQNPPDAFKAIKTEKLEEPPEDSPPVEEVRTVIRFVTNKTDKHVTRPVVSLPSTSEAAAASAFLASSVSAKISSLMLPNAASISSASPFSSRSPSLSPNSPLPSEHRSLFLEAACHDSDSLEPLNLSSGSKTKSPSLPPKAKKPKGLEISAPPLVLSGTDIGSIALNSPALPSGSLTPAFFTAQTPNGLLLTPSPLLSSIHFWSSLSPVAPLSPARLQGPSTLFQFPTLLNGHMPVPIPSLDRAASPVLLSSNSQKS
# Method in brief: as §1
# FEV = target: T7, FEV (Homo sapiens, UniProt Q99581 1-238); details: protein: recombinant; tags: N-terminal GST; dsDNA, one strand shown
# T7 sequence: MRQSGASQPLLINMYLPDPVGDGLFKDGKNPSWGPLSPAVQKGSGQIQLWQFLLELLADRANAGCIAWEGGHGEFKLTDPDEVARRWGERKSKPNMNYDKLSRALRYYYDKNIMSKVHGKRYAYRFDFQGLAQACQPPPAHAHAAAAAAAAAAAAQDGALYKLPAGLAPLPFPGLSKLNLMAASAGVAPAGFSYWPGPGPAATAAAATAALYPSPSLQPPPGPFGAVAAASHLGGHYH
# Method in brief: as §1
# ETV5 = ETV5 (Homo sapiens, UniProt P41161 1-510); details: protein: recombinant; tags: N-terminal GST; dsDNA, one strand shown
# Method in brief: as §1
# HSF1 = HSF1 (Homo sapiens, UniProt Q00613 1-529); details: protein: recombinant; tags: N-terminal GST; chain copies: 3; dsDNA, one strand shown
# Method in brief: as §1
# SPIC = target: T8, SPIC (Homo sapiens, UniProt Q8N5J4 1-248); details: protein: recombinant; tags: N-terminal GST; dsDNA, one strand shown
# T8 sequence: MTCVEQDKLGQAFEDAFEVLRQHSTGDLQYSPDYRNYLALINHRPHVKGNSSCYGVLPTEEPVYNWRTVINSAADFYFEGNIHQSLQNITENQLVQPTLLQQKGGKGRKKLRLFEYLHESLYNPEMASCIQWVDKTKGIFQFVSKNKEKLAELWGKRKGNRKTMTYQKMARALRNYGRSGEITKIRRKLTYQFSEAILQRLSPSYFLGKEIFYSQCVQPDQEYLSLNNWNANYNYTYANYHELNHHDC
# Method in brief: as §1
# ELF4 = ELF4 (Homo sapiens, UniProt Q99607 1-663); details: protein: recombinant; tags: N-terminal GST; dsDNA, one strand shown
# Method in brief: as §1
# ELK4 = target: T9, ELK4 (Homo sapiens, UniProt P28324-2 1-405); details: protein: recombinant; tags: N-terminal GST; dsDNA, one strand shown
# T9 sequence: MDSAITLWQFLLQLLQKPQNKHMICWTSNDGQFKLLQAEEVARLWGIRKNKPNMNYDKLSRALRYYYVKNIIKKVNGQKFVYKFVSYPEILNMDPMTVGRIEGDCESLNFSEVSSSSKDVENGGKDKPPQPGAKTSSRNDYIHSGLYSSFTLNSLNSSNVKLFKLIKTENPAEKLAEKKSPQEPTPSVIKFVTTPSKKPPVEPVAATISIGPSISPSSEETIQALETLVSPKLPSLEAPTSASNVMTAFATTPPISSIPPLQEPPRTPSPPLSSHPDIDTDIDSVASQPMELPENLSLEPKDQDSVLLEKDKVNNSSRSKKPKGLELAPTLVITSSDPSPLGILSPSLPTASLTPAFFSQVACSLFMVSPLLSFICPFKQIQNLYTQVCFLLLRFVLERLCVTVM
# Method in brief: as §1
# ETV2 = target: T10, ETV2 (Homo sapiens, UniProt O00321 1-342); details: protein: recombinant; tags: N-terminal GST; dsDNA, one strand shown
# T10 sequence: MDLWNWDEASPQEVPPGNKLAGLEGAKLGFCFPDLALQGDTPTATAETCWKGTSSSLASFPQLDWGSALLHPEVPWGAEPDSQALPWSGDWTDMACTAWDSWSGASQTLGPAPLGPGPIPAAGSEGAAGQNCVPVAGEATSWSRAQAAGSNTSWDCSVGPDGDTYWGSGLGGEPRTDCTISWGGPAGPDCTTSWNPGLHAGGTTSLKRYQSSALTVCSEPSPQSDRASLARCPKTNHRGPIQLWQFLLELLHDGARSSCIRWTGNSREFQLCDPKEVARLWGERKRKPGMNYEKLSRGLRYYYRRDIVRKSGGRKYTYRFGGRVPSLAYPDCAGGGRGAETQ
# Method in brief: as §1
# ELF3 = target: T11, ELF3 (Homo sapiens, UniProt P78545 1-371); details: protein: recombinant; tags: N-terminal GST; dsDNA, one strand shown
# T11 sequence: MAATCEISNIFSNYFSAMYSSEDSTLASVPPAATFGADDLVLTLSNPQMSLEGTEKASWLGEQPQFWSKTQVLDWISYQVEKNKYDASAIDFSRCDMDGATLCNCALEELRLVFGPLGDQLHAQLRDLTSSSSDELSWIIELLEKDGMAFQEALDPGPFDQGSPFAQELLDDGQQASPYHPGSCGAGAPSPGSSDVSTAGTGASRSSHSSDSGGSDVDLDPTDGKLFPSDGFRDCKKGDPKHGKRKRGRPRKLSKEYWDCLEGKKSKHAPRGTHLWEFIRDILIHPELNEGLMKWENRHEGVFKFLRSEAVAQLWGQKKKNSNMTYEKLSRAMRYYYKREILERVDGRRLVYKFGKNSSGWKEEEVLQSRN
# Method in brief: as §1
# CRX = CRX (Homo sapiens, UniProt O43186 1-299); details: protein: recombinant; tags: N-terminal GST; dsDNA, one strand shown
# Method in brief: as §1
# ETV1 = ETV1 (Homo sapiens, UniProt P50549 1-477); details: protein: recombinant; tags: N-terminal GST; dsDNA, one strand shown
# Method in brief: as §1
# Sequence of ELF4 (Q99607 whole entry): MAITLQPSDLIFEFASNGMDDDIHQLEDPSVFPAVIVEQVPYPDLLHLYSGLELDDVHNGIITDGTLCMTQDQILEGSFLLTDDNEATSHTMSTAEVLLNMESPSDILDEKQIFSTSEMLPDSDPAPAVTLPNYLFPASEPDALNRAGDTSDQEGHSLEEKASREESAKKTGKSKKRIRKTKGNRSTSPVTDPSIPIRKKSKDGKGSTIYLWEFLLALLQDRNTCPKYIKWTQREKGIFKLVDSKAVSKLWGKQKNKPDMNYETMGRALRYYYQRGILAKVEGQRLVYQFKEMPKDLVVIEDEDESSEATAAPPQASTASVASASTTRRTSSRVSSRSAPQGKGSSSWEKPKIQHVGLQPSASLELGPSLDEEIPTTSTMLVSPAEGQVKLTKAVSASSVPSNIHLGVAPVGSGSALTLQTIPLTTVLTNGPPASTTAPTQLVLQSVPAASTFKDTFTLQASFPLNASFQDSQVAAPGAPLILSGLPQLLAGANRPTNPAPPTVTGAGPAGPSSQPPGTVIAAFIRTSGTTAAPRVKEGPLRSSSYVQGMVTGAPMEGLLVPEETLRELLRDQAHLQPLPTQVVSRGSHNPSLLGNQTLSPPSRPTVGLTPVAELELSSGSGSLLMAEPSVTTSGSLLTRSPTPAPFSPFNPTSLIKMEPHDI
# Sequence of SPIB (Q01892 whole entry): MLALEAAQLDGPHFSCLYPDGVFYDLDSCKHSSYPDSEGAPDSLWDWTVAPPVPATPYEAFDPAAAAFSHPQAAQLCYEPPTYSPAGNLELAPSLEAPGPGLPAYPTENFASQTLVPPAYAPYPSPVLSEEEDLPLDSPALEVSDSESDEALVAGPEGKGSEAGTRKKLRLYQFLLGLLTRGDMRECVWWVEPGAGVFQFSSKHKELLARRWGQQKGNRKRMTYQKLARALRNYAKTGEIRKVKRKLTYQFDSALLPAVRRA
# Sequence of ELF1 (P32519 whole entry): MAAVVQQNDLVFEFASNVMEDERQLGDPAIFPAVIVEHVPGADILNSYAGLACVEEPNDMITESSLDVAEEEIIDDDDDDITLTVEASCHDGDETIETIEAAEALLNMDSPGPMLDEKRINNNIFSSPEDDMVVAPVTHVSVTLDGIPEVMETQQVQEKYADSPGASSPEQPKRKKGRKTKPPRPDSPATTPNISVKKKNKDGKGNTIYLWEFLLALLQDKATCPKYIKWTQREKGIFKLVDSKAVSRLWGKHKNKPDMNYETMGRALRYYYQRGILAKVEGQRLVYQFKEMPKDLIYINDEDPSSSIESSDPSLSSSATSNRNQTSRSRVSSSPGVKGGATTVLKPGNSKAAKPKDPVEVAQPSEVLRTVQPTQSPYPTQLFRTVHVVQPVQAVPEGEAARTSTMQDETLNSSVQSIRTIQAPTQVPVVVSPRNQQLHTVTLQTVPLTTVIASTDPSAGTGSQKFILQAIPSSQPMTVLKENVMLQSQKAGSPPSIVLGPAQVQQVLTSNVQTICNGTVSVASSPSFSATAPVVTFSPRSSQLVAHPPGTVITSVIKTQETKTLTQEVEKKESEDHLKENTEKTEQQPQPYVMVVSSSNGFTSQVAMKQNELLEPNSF
# Sequence of ETV5 (P41161 whole entry): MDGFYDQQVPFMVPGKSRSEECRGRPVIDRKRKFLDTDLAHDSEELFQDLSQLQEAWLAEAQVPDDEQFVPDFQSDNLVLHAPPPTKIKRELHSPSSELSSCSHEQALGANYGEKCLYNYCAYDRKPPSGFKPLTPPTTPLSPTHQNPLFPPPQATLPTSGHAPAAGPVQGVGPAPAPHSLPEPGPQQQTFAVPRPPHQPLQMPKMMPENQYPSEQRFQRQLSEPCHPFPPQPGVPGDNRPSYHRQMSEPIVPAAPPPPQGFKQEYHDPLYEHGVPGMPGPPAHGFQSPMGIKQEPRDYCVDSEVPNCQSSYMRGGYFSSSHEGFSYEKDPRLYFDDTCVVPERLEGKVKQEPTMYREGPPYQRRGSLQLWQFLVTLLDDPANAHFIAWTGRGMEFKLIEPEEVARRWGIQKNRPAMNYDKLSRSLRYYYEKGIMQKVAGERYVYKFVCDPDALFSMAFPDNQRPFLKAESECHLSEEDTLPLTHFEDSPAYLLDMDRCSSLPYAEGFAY
# Sequence of CRX (O43186 whole entry): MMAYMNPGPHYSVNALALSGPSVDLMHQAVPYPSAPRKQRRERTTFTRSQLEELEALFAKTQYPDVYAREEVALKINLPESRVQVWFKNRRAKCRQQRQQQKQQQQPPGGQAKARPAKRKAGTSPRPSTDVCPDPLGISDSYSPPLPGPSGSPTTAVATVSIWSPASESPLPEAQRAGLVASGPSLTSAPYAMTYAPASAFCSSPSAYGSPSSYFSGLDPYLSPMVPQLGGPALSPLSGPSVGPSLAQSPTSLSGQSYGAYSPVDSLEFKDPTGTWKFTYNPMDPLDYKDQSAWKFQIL
# Sequence of HSF1 (Q00613 whole entry): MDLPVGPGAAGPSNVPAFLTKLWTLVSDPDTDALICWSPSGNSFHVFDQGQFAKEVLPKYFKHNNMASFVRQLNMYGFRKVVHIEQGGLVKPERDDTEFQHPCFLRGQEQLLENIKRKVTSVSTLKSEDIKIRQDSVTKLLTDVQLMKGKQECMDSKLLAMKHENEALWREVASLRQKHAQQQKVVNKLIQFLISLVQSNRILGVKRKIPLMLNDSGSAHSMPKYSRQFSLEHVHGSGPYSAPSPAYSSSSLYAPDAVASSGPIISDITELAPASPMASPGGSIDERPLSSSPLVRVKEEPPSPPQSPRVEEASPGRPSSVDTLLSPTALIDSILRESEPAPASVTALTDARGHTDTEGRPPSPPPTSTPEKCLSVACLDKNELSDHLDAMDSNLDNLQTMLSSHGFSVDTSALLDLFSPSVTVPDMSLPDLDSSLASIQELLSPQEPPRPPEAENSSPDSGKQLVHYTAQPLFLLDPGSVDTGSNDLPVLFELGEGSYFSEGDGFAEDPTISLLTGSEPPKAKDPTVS
# Sequence of ETV1 (P50549 whole entry): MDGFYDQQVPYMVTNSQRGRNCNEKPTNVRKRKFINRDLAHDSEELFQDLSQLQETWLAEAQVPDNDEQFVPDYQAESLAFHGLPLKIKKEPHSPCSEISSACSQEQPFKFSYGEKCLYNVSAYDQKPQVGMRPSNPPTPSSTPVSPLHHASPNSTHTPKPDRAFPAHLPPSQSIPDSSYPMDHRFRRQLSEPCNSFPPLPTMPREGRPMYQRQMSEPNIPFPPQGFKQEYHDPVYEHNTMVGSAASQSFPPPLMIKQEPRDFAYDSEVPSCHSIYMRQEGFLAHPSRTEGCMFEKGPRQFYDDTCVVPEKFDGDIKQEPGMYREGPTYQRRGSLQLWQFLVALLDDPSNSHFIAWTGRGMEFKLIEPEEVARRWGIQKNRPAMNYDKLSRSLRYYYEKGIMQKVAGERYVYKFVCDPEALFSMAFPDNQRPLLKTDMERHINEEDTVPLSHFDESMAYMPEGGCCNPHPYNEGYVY
sequence,measurement,setting,value
CAAAAT,binding signal,FLI1,"1.16 fold enrichment (6-mer frequency, TF over GST control)"
same,binding signal,ELK1,"1.11 fold enrichment (6-mer frequency, TF over GST control)"
same,binding signal,GABPA,"1.2 fold enrichment (6-mer frequency, TF over GST control)"
same,binding signal,ERG,"1.27 fold enrichment (6-mer frequency, TF over GST control)"
same,binding signal,ELF1,"1.18 fold enrichment (6-mer frequency, TF over GST control)"
same,binding signal,EHF,"1.16 fold enrichment (6-mer frequency, TF over GST control)"
same,binding signal,SPI1,"1.28 fold enrichment (6-mer frequency, TF over GST control)"
same,binding signal,SPIB,"1.18 fold enrichment (6-mer frequency, TF over GST control)"
same,binding signal,ELK3,"1.21 fold enrichment (6-mer frequency, TF over GST control)"
same,binding signal,FEV,"1.17 fold enrichment (6-mer frequency, TF over GST control)"
same,binding signal,ETV5,"1.22 fold enrichment (6-mer frequency, TF over GST control)"
same,binding signal,HSF1,"1.2 fold enrichment (6-mer frequency, TF over GST control)"
same,binding signal,SPIC,"1.16 fold enrichment (6-mer frequency, TF over GST control)"
same,binding signal,ELF4,"1.25 fold enrichment (6-mer frequency, TF over GST control)"
same,binding signal,ELK4,"1.23 fold enrichment (6-mer frequency, TF over GST control)"
same,binding signal,ETV2,"1.28 fold enrichment (6-mer frequency, TF over GST control)"
same,binding signal,ELF3,"1.2 fold enrichment (6-mer frequency, TF over GST control)"
same,binding signal,CRX,"1.22 fold enrichment (6-mer frequency, TF over GST control)"
same,binding signal,ETV1,"1.25 fold enrichment (6-mer frequency, TF over GST control)"
